Test results: PubChem BioAssay (NCI)
This is part of a sample that, as a whole, favours compounds with a hit. Of some 83,000 tested, about 20% had one in any assay.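 96-well plates, one dose, 48 hours. Percent growth reported; active if below 10.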 Values without a mark were called inactive. The source made the active and inactive calls.

Tested on: RXF 393 renal
Experiment: NCI-60 one-dose screen, 48 h (100 = growth as untreated, 0 = no growth, -100 = all killed)
Conditions: 10 µM unless noted

Row | SMILES | growth
1 | CN(C[C@H]1Cc2c(cccc2N2CCN(c3ncccn3)CC2)CN1)[C@H]1CCCc2cccnc21 | 57.6%
2 | COc1ccc(-c2cnoc2-c2ccc(OC)cc2O)cc1 | 23.9%
3 | COc1ccc(/C=N\NC(=O)CN2CCN(c3cc4c(cc3F)c(=O)c(C(=O)N/N=C/c3ccc(OC)c(OC)c3)cn4C3CC3)CC2)cc1OC | 61.1%
4 | C1=Cc2ccccc2N(c2nnc(-c3ccccc3)o2)c2ccccc21 | 91.1%
5 | COc1ccc(-c2nc3sc(-c4cc(OC)c(OC)c(OC)c4)nn3c2/C=C2/C(=O)Nc3ccc(F)cc32)cc1 | -32% (active)
6 | O=C(Oc1ccccc1[N+](=O)[O-])C1CCCN1C(=O)OCc1ccccc1 (centres undefined) | 96%
7 | CC(C)(C)OC(=O)NC(CSCc1ccccc1)C(=O)ON1C(=O)CCC1=O (centres undefined) | 124%
8 | O=S(=O)(NCCCNc1nccc(-n2ccc3cccnc32)n1)c1ccc(Br)cc1 | 107%
9 | COc1ccc(/C=C2\Oc3cc(OCCCN4CCCC4)ccc3C2=O)cc1 | 78.9%
10 | Cc1csc(NC(c2ccc(Br)cc2)c2c(C)nc3ccccn23)n1 (centres undefined) | 112%
11 | Cn1c(=O)cc(NC(=O)CN2CCN(c3cc4c(cc3F)c(=O)c(C(=O)O)cn4C3CC3)CC2)[nH]c1=O | 102%
12 | CC(C)(C)n1cc(-c2ccnc(NCCNS(=O)(=O)c3ccc(F)cc3)c2)c(-c2cccc(O)c2)n1 | 60%
13 | CC(C)(C)n1cc(-c2ccnc(NCCNS(=O)(=O)c3ccc(Cl)cc3)c2)c(-c2cccc(O)c2)n1 | 64.3%
14 | O=C1Nc2ccc3c(c2/C1=C\c1cc2c(cc1Br)OCO2)OCO3 | -16.3% (active)
15 | Cc1ccc(N2CCN(C(C)C(N)=O)CC2)cc1 (centres undefined) | 111%
16 | COc1cc(NC(N)=NCCC(C)(C)Oc2ccc(C(F)(F)F)cc2)ncc1C#N | -50.4% (active)
17 | CCc1ccc(-c2ccc(=O)n(-c3ccc(S(N)(=O)=O)cc3)n2)cc1 | -31.8% (active)
18 | CC[N+](CC)=c1cc2oc3cc(N(C)C)ccc3nc-2cc1C | 81.7%
19 | COc1cccc(-c2nc3sccn3c2-c2ccnc(NCCCNS(=O)(=O)c3ccc(F)cc3)c2)c1 | 63.2%
20 | N[C@H]1CN(C(=O)c2cc3cc(Br)c(F)c(F)c3[nH]2)C[C@@H]1O | 103%

Row | SMILES | growth
21 | O=C(N/N=C/C=C\c1ccccc1)C(=O)N/N=C/C=C/c1ccccc1 | 127%
22 | O=C(O)COc1ccc(-c2cssc2=S)cc1 | 107%
23 | CCOC(=O)c1c(NS(=O)(=O)c2ccc(C)cc2)sc2c1CCC1(C2)OCCO1 | 103%
24 | Cc1nc2ncccc2nc1Nc1ccc(S(=O)(=O)Nc2ccccn2)cc1 | 109%
25 | Fc1ccc(Nc2ncnc3ccc(-c4cnc5[nH]ccc5c4)cc23)cc1Cl | -27.3% (active)
26 | COc1ccc(C2C(C#N)=C(N)Oc3c2ccc2ccccc32)cc1 (centres undefined) | 36.5%
27 | COc1ccc(C(=O)N2NC(=O)/C(=C/c3cn(-c4ccccc4)nc3-c3ccccc3)N=C2c2ccccc2)cc1 | 104%
28 | C=C1C(=O)O[C@H]2[C@H]1CC/C(Cn1cc(CNC(=O)Cc3cn(C(=O)c4ccc(Cl)cc4)c4ccc(OC)cc34)nn1)=C\CC[C@@]1(C)O[C@@H]21 | -61.3% (active)
29 | CCCCC(CC)OC(=O)C(Br)CC (centres undefined) | 114%
30 | O=C1/C(=C/c2ccccc2)Oc2ccc(O)c(I)c21 | 108%
31 | COC(=O)c1cc2cc(-c3ccc(OC)cc3)cnc2[nH]1 | -36.4% (active)
32 | c1coc(CNc2ccnc(Nc3ccc(OCCN4CCCCC4)cc3)n2)c1 | 71.3%
33 | COc1ccc2[nH]c(C(=O)OCc3ccc4c(Cl)cc(Cl)c(O)c4n3)cc2c1 | -93% (active)
34 | CCOC(=O)C1CCNC(=O)C1=O (centres undefined) | 108%
35 | O=C(O)C1CCCCN1c1nc(Cl)nc(Cl)n1 (centres undefined) | 113%
36 | C=C1CCC2C(C)(CO)C(O)CCC2(C)C1CC(NCc1ccccc1)C1=CCOC1=O (centres undefined) | 103%
37 | CCCCCCCCCCCC(=O)NCCC[N+](C)(C)CC(=O)[O-] | 77.2%
38 | CN(CCCCCl)P(=O)(OCc1ccc([N+](=O)[O-])o1)C(F)(F)C[C@H](NC(=O)CNC(=O)c1ccc(N=[N+]=[N-])cc1)C(=O)NCCc1ccc(O)cc1 (some centres undefined) | 47.6%
39 | NC(N)=Nc1nc2ccccc2o1 | 114%
